Bioassay records (PubChem BioAssay)
PGK inhibitor = T. brucei PGK inhibition; 380,000 compounds, 0.043% hits; P07378; PGK/GAPDH coupled, Kinase-Glo luminescence, 60 min; Potency, µM (doses to about 57.5 µM), without a hit: at the highest dose activity change, negative = inhibition, actives largely listed as inhibitors; AID 602233; further: potency means the concentration at half of the fitted maximal effect; on the % scale 0 is the no-effect control and ±100 the full control effect; nearly all actives have a fitted effect of over 60% in size
Target sequence (P07378 whole entry, looked up): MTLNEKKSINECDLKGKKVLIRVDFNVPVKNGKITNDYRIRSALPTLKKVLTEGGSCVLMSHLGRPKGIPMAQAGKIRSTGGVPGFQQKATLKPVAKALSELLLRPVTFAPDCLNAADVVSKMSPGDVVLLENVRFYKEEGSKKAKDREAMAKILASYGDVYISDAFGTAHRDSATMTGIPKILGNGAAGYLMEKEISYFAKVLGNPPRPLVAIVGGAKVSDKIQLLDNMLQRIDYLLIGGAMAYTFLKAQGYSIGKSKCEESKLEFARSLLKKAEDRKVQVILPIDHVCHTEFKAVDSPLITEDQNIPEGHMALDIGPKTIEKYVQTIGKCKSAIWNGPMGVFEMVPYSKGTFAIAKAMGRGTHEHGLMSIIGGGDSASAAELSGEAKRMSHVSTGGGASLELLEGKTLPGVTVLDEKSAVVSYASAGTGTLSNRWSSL
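Luminescent ATP detection (Kinase-Glo Plus) follows a 60-minute room-temperature incubation, with wells lacking PGK as controls. Buffer: 100 mM TEA (pH 7.6), 5 mM MgCl2, 0.01% Tween-20. Coupling enzyme GAPDH (100 nM final) supplies unstable 1,3-BPG in-well.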
TDP1 block = TDP1 (human) enzyme inhibition | Potency, µM (highest dose often 130 µM), for the others: at the top dose activity change, negative = inhibition, most hits filed as inhibitors | 350,000 compounds, 0.28% hits | AID 485290 | Q9NUW8 | recombinant TDP1, AlphaScreen DNA substrate cleavage; further: potency means the concentration at half of the fitted maximal effect; on the % scale 0 is the no-effect control and ±100 the full control effect; nearly all actives have a fitted effect of over 40% in size
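Enzyme-compound mixtures sat 15 min at room temperature, followed by a 5 min reaction with 15 nM final substrate and 10 min with AlphaScreen beads. Recombinant human Tdp1 was used at 1 nM final.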
FEN1 inhibitor = blocks human flap endonuclease 1. P39748. Recombinant FEN1 flap cleavage, fluorescence, 15 min. Potency, µM (titrated, usually from 114 µM), without a hit: top-dose activity change, negative = inhibition, usual class: inhibitors. 390,000 compounds, 0.35% hits. AID 588795; further: potency means the concentration at half of the fitted maximal effect; on the % scale 0 is the no-effect control and ±100 the full control effect; nearly all actives have a fitted effect of over 65% in size
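Concentration–response screening of FEN1 (10 nM): 15 min compound preincubation at room temperature, reaction started with 50 nM substrate and read at 0 and 15 min. Corrected, normalized data were fitted by a four-parameter Hill equation.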
APEX1 inh = APE1 (human) endonuclease inhibition; 350,000 compounds, 0.35% hits; P27695; recombinant APE1, TAMRA/BHQ-2 abasic DNA cleavage fluorescence; Potency, µM (doses to about 65.8 µM), for the others: at the top dose activity change, negative = inhibition, most hits filed as inhibitors;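 further: potency means the concentration at half of the fitted maximal effect; plate controls were vehicle for no effect and reference inhibitor for full effect; nearly all actives have a fitted effect of over 55% in size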
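Compound pre-exposure to 0.75 nM APE1, 15 min at ambient temperature. Reaction initiated with 50 nM TAMRA/BHQ-2 THF substrate, read immediately in kinetic mode, 525 nm excitation, 598 nm emission.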
PI4K2A block = blocks human PI4K2A kinase activity; activity change, negative = inhibition, % at 76.9 µM; 420,000 compounds, 0.13% hits; purified PI4K2A, ADP-Glo luminescence, 1 h; hits give low values; Q9BTU6; in the data active means activity change below about -50%; inconclusive means mostly about -30% to -49%;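 further: -100% = wells without enzyme as full effect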
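In this quantitative HTS, ADP production by PI4K2A was quantified luminescently after 1 h at ambient temperature; 100 microM adenosine served as plate-quality control.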
Tb PFK inh-1 = T. brucei PFK enzyme inhibition; O15648; T. brucei PFK, ADP-Glo luminescence; Potency, µM (doses to about 57.5 µM), inactives show top-dose activity, negative = inhibition, usual class: inhibitors; 330,000 compounds, 0.17% hits;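 further: potency means the concentration at half of the fitted maximal effect; 0% = uninhibited 1x PFK enzyme wells and -100% = no-enzyme wells; nearly all actives have a fitted effect of over 60% in size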
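ADP-Glo luminescence quantified ADP after 45 min at room temperature, with 1.25 nM T. brucei PFK, 0.1 mM ATP and 0.5 mM fructose-6-phosphate in pH 8.0 TEA buffer. qHTS titrations up to 57 µM; curves classified by quality.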
Tb PFK KinaseGlo = orthogonal confirmation of T. brucei phosphofructokinase inhibitors; 1,100 compounds, 47% hits; Tb PFK enzyme, ATP depletion, Kinase-Glo Plus luminescence; AID 504636; Potency, µM (series often up to 57.5 µM), for inactives: at the top dose inhibition; shares compounds with Tb PFK inh-1; calls by dose curve; further: potency means the concentration at half of the fitted maximal effect; nearly all actives have a fitted effect of over 60% in size
Tb PFK inh-2 = validation of T. brucei phosphofructokinase inhibitors; 1,100 compounds, 41% hits; purified T. brucei PFK, ADP-Glo luminescence, 45 min; AID 504637; shares compounds with Tb PFK inh-1; Potency, µM (series often up to 57.5 µM), for the others: top-dose activity change, negative = inhibition, most hits filed as inhibitors;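 further: potency means the concentration at half of the fitted maximal effect; plate controls were full PFK enzyme control for no effect and no enzyme control for full effect; nearly all actives have a fitted effect of over 60% in size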
* marks the source's active call; other numbers are inactive results; i = inactive; ? = inconclusive; . = no result given; [ ] = remark or other dose. Shown are actives, neighbours in structure and some others; about 0.8% of the full set was active somewhere. Unless noted, the call rests on the fitted dose curve; in most records, active means well fitted curve in the direction sought with a large enough effect; inconclusive means small, poorly fitted or top-dose-only effect, or another doubt; inactive means no such curve, though single readings can be large; an effect the other way counts as inactive or inconclusive.

SMILES | PGK inhibitor | TDP1 block | FEN1 inhibitor | APEX1 inh | PI4K2A block | Tb PFK inh-1 | Tb PFK KinaseGlo | Tb PFK inh-2
ClC(Br)Br | . | -4% | . | 0% | . | . | . | .
CCNC(=O)C1CCCc2c1[nH]c1ccc(Cl)cc21 (configuration not stated) | 0% | -1% | -3% | 10% | -7 | ? | 12µM* | 21µM*
Cc1cc(NS(=O)(=O)c2ccc(NC(=O)COc3ccc(Br)cc3)cc2)nc(C)n1 | 1% | 1% | ? | 0% | -2 | ? | 8.5µM* | 24µM*
O=C(Cl)C(Cl)(Cl)Cl | . | 13% | . | -5% | . | . | . | .
C=C(C)C1Cc2c(ccc3c2OC2COc4cc(OC)c(OC)cc4C2C3=O)O1 (configuration not stated) | . | 14% | . | -3% | . | . | . | .
ClCCN(CCCl)c1ccc(C=Nc2ccncc2)cc1 | . | . | -21% | . | . | . | . | .
COc1ccc(C=O)cc1OC | . | 10% | . | -2% | . | . | . | .
Cc1c(Nc2cc(Cl)c3nonc3c2[N+](=O)[O-])c(=O)n(-c2ccccc2)n1C | 1% | -1% | -1% | 8% | ? | ? | ? | ?
CC1CN(S(=O)(=O)c2cc(C(=O)NCc3ccncc3)ccc2Cl)CC(C)O1 (configuration not stated) | -3% | -6% | 4% | 25% | -1 | ? | ? | ?
COc1ccc(OC)c(/C=N/NC(=O)CCc2ccc(O)c(O)c2)c1 | -7% | 3% | -2% | 4% | -13 | 1.7µM* | ? | -29%
O=C(Nc1ccccc1)c1ccccc1I | . | 27% | . | -1% | . | . | . | .
CC(C)(C)n1cccc1/C=C1\C(=O)NC(=O)N(c2ccccc2)C1=O | i | -1% | 44% | 4% | -13 | 16% | . | .
CCOC(=O)N1CCC(NC(=O)CCC(=O)N2CCOc3ccc(Cl)cc32)CC1 | i | -5% | -3% | 0% | 1 | ? | ? | -21%
CCOC(=O)c1cnc(SCc2ccc(Cl)c(Cl)c2)nc1N1CC1 | -2% | . | 4% | . | -1 | . | . | .
CCOC(=O)N1CCN(/[N+]([O-])=N/Oc2ccc([N+](=O)[O-])cc2[N+](=O)[O-])CC1C (configuration not stated) | . | 13% | -32% | 19% | . | . | . | .
O=C(O)c1ccccc1C(=O)Nc1ccc(Br)c(C(F)(F)F)c1 | -4% | 1% | 7% | -6% | 2 | ? | 2% | 0%
C=CCNC(=S)Nc1ccc(OC(=O)Nc2ccc(Cl)c(Cl)c2)cc1 | -9% | . | 3% | 9% | -3 | 13µM* | 21µM* | 27µM*
NC(N)=NCCC[C@@H](N)C(=O)O | . | -4% | . | 12% | . | . | . | .
CC(C)CN1C(=S)SC(C)(C)C1n1oc(=O)n(-c2ccc(Cl)cc2)c1=O (configuration not stated) | . | 6% | -10% | -9% | 4 | 27µM* | 3% | -4%
Cc1ccc(-c2cn3c(=S)[nH]nc3s2)cc1 | i | 3% | 2% | -6% | 2 | ? | 0.67µM* | ?
Cc1[nH]ccc2c1[nH]c1cc(=O)ccc12 | -3% | 9%[56.1 µM] | -8% | ? | 6 | 2% | . | .
CN(c1ccccc1)c1ccc(/C=C/[N+](=O)[O-])cc1 | -2% | 5% | -8% | 2% | 27 | ? | 17µM* | 24µM*
C[C@@]12CC3CC(N)(C1)C[C@@](C)(C3)C2 | . | 5%[56.1 µM] | . | 16%[21 µM] | . | . | . | .
CN(C)c1ccc(NC(=O)c2ccc(Cn3cc([N+](=O)[O-])cn3)cc2)cc1 | i | 7% | 1% | ? | -6 | 24µM* | 12µM* | 27µM*
CC(C)(C)OOC(=O)c1ccccc1 | . | 18% | . | 7% | . | . | . | .
